High-throughput results from PubChem.
The list is not random: actives were taken first. Their share in the collection is about 3.8%.
HepG2 tox = kills HepG2 cells in TGF-b inhibitor counter-screen. AID 588856. Potency, µM (top dose mostly 46.1 µM), hits mostly cytotoxic. actives 0.76% (n = 410,000). HepG2 CAGA-GFP viability, ATP luminescence, 18 h
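CellTiter-Glo luminescence gave cytotoxicity after 18 hours at 37 degrees C. The cells were HepG2 CAGA-GFP in 1% FBS DMEM, stimulated with 500 pg/mL TGF-beta after compound addition. %Activity was normalised to no-cell wells (complete cell-killing) and DMSO (no toxicity), and curves were fitted and classified.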
TGFb inhibitor = TGF-b pathway inhibition; HepG2 CAGA-GFP TGF-b/SMAD3 reporter, GFP fluorescence, 18 h; TGF-beta stimulated, 500 pg/mL final; Potency, µM (series often up to 46.1 µM), usual class: inhibitors; actives 1.2% (n = 410,000); AID 588855; further: nearly all actives have a fitted effect of over 65% in size
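Using HEPG2 CAGA-GFP reporter cells at 1000 cells/well, we pinned test compounds, stimulated with recombinant TGF-beta (500 pg/mL final) and measured total well GFP after 18 h.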
ATXN viability = cell viability loss in ATXN counter-screen; S2 cells (HEK-293 line with an ATXN2-luciferase reporter) viability, CellTiter-Fluor protease fluorescence, 24 h; actives 0.49% (n = 400,000); AID 651635; Potency, µM (series often up to 56.7 µM), hits mostly cytotoxic; further: nearly all actives have a fitted effect of over 40% in size
ATXN2 expr inh = ATXN2 expression inhibition. HEK-293 ATXN2-luciferase reporter, luminescence, 24 h. Potency, µM (titrated, usually from 57 µM), hits mostly inhibitors. actives 0.72% (n = 360,000). AID 1745845; further: nearly all actives have a fitted effect of over 55% in size
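ATXN2-luciferase reporter cells (luciferase flanked by upstream and downstream ATXN2 gene portions) were treated 24 h at 37 °C with compounds at up to 57 uM. SteadyGlo luminescence gave expression; GF-AFC fluorescence gave viability.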
A549 tox = counter-screen for Nrf2 inhibitors: cytotoxicity in A549 cells. A549 ARE-Fluc cells, CellTiter-Fluor viability, 18-24 h. Potency, µM (doses to about 46 µM), usual class: inhibitors. actives 0.16% (n = 390,000). AID 504648
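A549 ARE_Fluc cells in 5% FBS OPTI-MEM were exposed to compounds in concentration-response for 18-24 h at 37 deg C. Viability was read by CellTiter-Fluor fluorescence (Ex 405/Em 525) after 30 min, before the luciferase read.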
Nrf2 block = blocks Nrf2 signaling; AID 504444; Potency, µM (top dose mostly 46 µM), usual class: inhibitors; actives 2.1% (n = 360,000); A549 ARE-Fluc reporter, luciferase luminescence, 18-24 h; further: nearly all actives have a fitted effect of over 60% in size
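Nrf2 function is reported as luminescence of an ARE-controlled luciferase in A549 cells. Compounds were tested at several concentrations, and a CellTiter-Fluor read on the same wells flagged cytotoxicity.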
Numbers stand for hits; . = inactive; ? = inconclusive; / = no result shown; ! = not active in a repeat; [ ] = dose if it differs, or a comment. The call rests on the fitted dose curve; in most records, active means well fitted curve in the direction sought with a large enough effect; inconclusive means small, poorly fitted or top-dose-only effect, or another doubt; inactive means no such curve, though single readings can be large; an effect the other way counts as inactive or inconclusive.

SMILES | HepG2 tox | TGFb inhibitor | ATXN viability | ATXN2 expr inh | A549 tox | Nrf2 block
COc1ccc(C2C(=O)N(C3CCC(C)CC3)CC(=O)N2CCc2ccccc2)cc1OC (centres undefined) | . | . | / | / | . | /
CC(=O)c1c(C)[nH]c(C(=O)CSc2ncnc3sc(-c4ccccc4)cc23)c1C | . | . | ? | . | . | 5.2µM
COc1cccc(NC(=O)c2oc3ccccc3c2NC(=O)c2cc3ccccc3o2)c1 | . | . | . | . | . | .
CCN(CC)C(=O)[C@H]1C[C@H](CC(=O)NCCCN(C)C)C(=O)N2CCc3c([nH]c4cc(-c5ccco5)ccc34)[C@]12C | . | . | . | . | . | .
COc1cc2c(cc1OC)C1Cc3ccc(OC)c(OC)c3CN1CC2 (centres undefined) | . | . | . | . | . | ?
Cc1ccc(S(=O)(=O)N2CCOCC2)cc1NC(=O)CNCc1ccc(Cl)cc1Cl | . | ? | . | / | . | 13µM
Cc1cc(C)c(NC(=O)Cc2ccc(-n3c(C)nc4cccnc43)cc2)c(C)c1 | . | 12.6µM | / | / | . | ?
CCN1CCC(N(Cc2ccc3c(c2)OCO3)C(=O)Nc2cc(Cl)ccc2C(=O)OC)CC1 | . | ? | 16µM | 25µM | . | .
c1ccc(-c2noc(-c3ccc4ccccc4c3)n2)nc1 | . | . | . | 2.2µM | . | ?
CCCN1CCN(CCCNC(=O)c2cc3c(s2)-c2c(C)cccc2OC3)CC1 | 11µM! | ? | ? | ? | . | .
Cc1ccc(NC(=O)CSc2ncnc3ccccc23)cc1S(=O)(=O)N1CCCCC1 | . | ? | ? | ? | ? | 15µM
Cc1ccc(C(=O)COC(=O)COc2ccccc2[N+](=O)[O-])s1 | . | . | . | . | . | .
Cc1ccc(CNC(=O)c2cccn2-c2nnc(N3CCCCC3)s2)cc1 | . | 7.94µM | / | / | . | .
O=S(=O)(c1ccc(Oc2ccccc2)cc1)N1CCOCC1 | . | . | . | . | . | /
O=C(NCCCc1ccccc1)c1cccc(Br)c1 | . | . | . | / | . | .
CCCc1nc2ccc(C)cn2c1Cc1cccc(Cl)c1 | . | ? | ? | . | / | /
O=C(Nc1ccccc1)C1CCN(S(=O)(=O)c2ccc3[nH]c4c(c3c2)CCCCC4)CC1 | . | . | / | / | . | 16µM
O=C(Nc1nc2ccccc2n1CCN1CCOCC1)c1ccccc1 | . | . | . | . | . | .
CC(C)(C)OC(=O)C[C@H]1C/C=C\C[C@@H](CC(=O)NCCO)C(=O)NCCOC1=O | . | . | . | . | . | .
O=S1(=O)CCOC[C@H](CC2CCCCC2)N1Cc1ccccc1Br | 7.08µM! | 12.6µM | . | . | . | ?
Nc1ccc(C(=O)c2cccs2)cn1 | . | . | . | / | . | ?
O=C(O[C@H]1[C@H](Cc2ccccc2)NS(=O)(=O)[C@H]2C[C@@H]3C=C[C@]12O3)c1ccccc1Br | . | . | / | / | / | /
CCC1CN(C(=O)NCc2ccccc2)c2cc(C)ccc2O1 (centres undefined) | . | ? | . | . | ? | ?
O=C1c2ccccc2C(=O)C12OC2c1ccc(Cl)cc1Cl (centres undefined) | 20µM | ? | ? | ? | . | .
O=C(NCc1ccc(Cl)cc1)C(=O)Nc1cccc(Br)c1 | . | . | . | . | ? | .
SMILES | HepG2 tox | TGFb inhibitor | ATXN viability | ATXN2 expr inh | A549 tox | Nrf2 block
COC(=O)c1ccc(CNC(=O)c2ccc(S(=O)(=O)N(C)c3ccccc3OC)cc2)cc1 | . | ? | . | . | . | 23µM
CC(C)(C)OC(=O)NCCc1nnc(SCc2ccccc2Cl)o1 | . | . | . | . | / | 26µM
N#CC1=C(N)N2C(=C(C#N)C1c1cccc(Br)c1)Nc1ccccc12 (centres undefined) | . | 3.2µM | / | ? | . | .
NC(=O)c1nc(-c2ccc(F)c(F)c2)nc2c1[nH]c(=O)n2-c1cccc(Cl)c1 | . | / | / | / | . | .
CCCOc1ccc(C(=O)NCCO)cc1 | . | . | . | . | . | .
COc1cc(NC(=O)CN2C(=O)c3ccccc3Sc3ccc(C(=O)N4CCCC4)cc32)cc(OC)c1 | . | . | . | . | . | /
O=S(=O)(Nc1ccc2c3c(cccc13)CC2)c1ccc(F)cc1 | . | ? | . | . | . | /
Cc1noc(/C=C/c2ccccc2F)c1S(=O)(=O)N1CCC(C(=O)Nc2ccc(C#N)cc2)CC1 | . | 4.5µM | / | / | . | /
CCCNC(=O)c1nnsc1S(=O)(=O)c1ccc(Cl)cc1 | 17.8µM | ? | ? | .[11.3 µM] | ? | 23.1µM
Cc1[nH]nc(C(=O)NN=Cc2ccccc2Cl)c1N=NN(C)C | 20µM | 10µM | ? | . | . | .
COc1ccc(-c2nnc(SCC(=O)Nc3cccc(Cl)c3C)nc2-c2ccc(OC)cc2)cc1 | . | . | . | . | . | /
O=C(NCCCN1CCCC1=O)C1CCC(CNS(=O)(=O)c2ccc(Cl)cc2)CC1 (centres undefined) | . | . | . | . | . | ?
Cc1cc(N2CCN(C)CC2)nc2ccc(NC(=S)N3CCC4(CC3)OCCO4)cc12 | . | . | . | . | . | .
CCCSC1=C(C#N)C(c2ccc(OC)cc2)C2=C(CC(C)(C)CC2=O)N1 (centres undefined) | . | ? | . | . | . | 23µM
O=C(Nc1ccccc1)c1ccc(S(=O)(=O)N2CCOCC2)cc1 | . | . | . | . | . | ?
Cc1ccc(CNC(=O)C(=O)NCC(c2ccco2)S(=O)(=O)c2ccc(C)cc2)cc1 (centres undefined) | . | . | / | / | . | /
Clc1ccc(N=c2ssnc2Cl)cc1 | . | 14µM | ? | . | ? | ?
O=C(COc1ccc(S(=O)(=O)NCc2ccccc2)cc1)NCc1cccnc1 | . | . | . | . | . | ?
COc1ccc(-c2noc(-c3ccc(N4CCCC4)c([N+](=O)[O-])c3)n2)cc1 | . | . | . | . | . | .
COc1ccc(-n2c(C)nc3c(cnn3-c3ccc(C)cc3)c2=O)cc1 | . | ? | . | . | . | 18µM
CC(OC(=O)c1ccc(Cl)nc1)C(=O)NCc1ccc2c(c1)OCO2 (centres undefined) | . | . | . | . | . | .
COc1ccc(CN(C(=O)CSc2nnc(-c3ccccc3C)o2)c2ccc(F)cc2)cc1 | . | ? | ? | ? | . | /
COc1ccccc1NS(=O)(=O)c1ccc2oc(SCc3ccc(C#N)cc3)nc2c1 | . | ? | . | . | . | 16µM
Cc1ccc(-c2nnc(N3CCCCC3)c3ccccc23)cc1S(=O)(=O)NCC1CCCO1 (centres undefined) | . | ? | . | . | . | /
